According to PubChem BioAssay AID1985 (Southern Research Specialized Biocontainment Screening …, 2009):
The whole screen tested about 2,300 compounds, of which about 1,000 (43%) were called active. The set was probably picked from earlier hits. The list shows a part of the results. Potency and affinity values are given separately. Unmarked numbers belong to inactive results. How the calls were made is not given here.

test: modified counter assay using GFP fluorescence, PhoP regulon inhibitor project, dose response (AID 1985); conditions: S. Typhi, 4 h; series mostly up to 150 µM; inhibition: at the top concentration

SMILES | inhibition [%]
COc1ccc(-c2cc(C(=O)Nc3ccc(S(=O)(=O)Nc4onc(C)c4C)cc3)c3ccccc3n2)cc1OC | 9.88
CCC(CC)C(=O)NCCc1cc2ccc(C)cc2[nH]c1=O | -11.5
O=Cc1ccc(N2CCCCCC2)cc1 | -1.36
CCOC(=O)C1=C(C)NC(SCC(N)=O)=C(C#N)C1c1ccncc1 (stereo not drawn) | -2.55
COc1ccccc1C(=O)N1CC2(C)CC1CC(C)(C)C2 (stereo not drawn) | -17.9
COc1ccc(Cl)cc1-c1n[nH]c(=S)o1 | 22.8
COc1ccc(-c2nnn(-c3ccc(Cl)cc3Cl)c2N)cc1 | 18.2
Clc1ccc2nc(N3CCCCC3)[nH]c2c1 | 36.1
Clc1ccc(/C=C/c2ncc[nH]2)c(Cl)c1 | -14.2
CN(C)C(CNc1ccc([N+](=O)[O-])cc1C#N)c1ccccc1 (stereo not drawn) | 0.73
CCN1CCN(Cc2ccc(NC(=O)c3ccc(C)c(NC(=O)C(=O)c4c[nH]c5ccccc45)c3)cc2C(F)(F)F)CC1 | 22.5
COc1ccc(C(=O)C2CCN(CC(=O)Nc3cc(C)cc(C)c3)CC2)cc1 | 5.89
O=C(CSC1=NCCS1)Nc1nc2c(s1)CCCC2 | -5.66
Cc1ccc(CNC(=O)CCC(=O)Nc2nnc(C)s2)cc1 | 6.87
COc1ccc(CC(=O)Nc2ncc([N+](=O)[O-])s2)cc1OC | 37.9
O=C(c1cc2c(s1)-c1ccccc1S(=O)(=O)C2)N1CCN(Cc2ccccc2)CC1 | 4.65
COc1cccc(OC)c1C(=O)Nc1ccc(N2CCN(S(C)(=O)=O)CC2)cc1 | 8.9
COCc1ccc(C(=O)Nc2ccc(C(=O)O)cc2)o1 | 28.9
COC(=O)C1=C(C)N(C2CCCC2)C(=O)C1(NC(C)=O)C(F)(F)F (stereo not drawn) | -18.9
NC(=O)c1cc(C(=O)c2cccc(Cl)c2Cl)c[nH]1 | 24.7
Cc1cnc(C(=O)Nc2nnc(C)s2)cn1 | 14.5
O=C1C=C(Nc2ccccc2O)c2ccccc2C1=O | 31.8
CCCCCCOc1ccc(N2C(=O)CC(SC(=NCC)NCC)C2=O)cc1 (stereo not drawn) | 2.18
CCCCOc1ccc(CN2CCC(O)CC2)cc1 | 17.8
CN(C)CCCN1c2ccccc2Sc2ccc(C(F)(F)F)cc21 | 30.6

SMILES | inhibition [%]
O=C1NC(=S)S/C1=C1\Sc2ccccc2N1CCCS(=O)(=O)O | 2.35
Cc1nc(-c2ccc(C(=O)N3CCOCC3)cc2)cs1 | 10.6
O=C(Cc1ccc(F)cc1)NC1CCCC1 | 12.7
Cc1ccc(C)c(NC(=O)c2ccccc2O)c1 | -7.11
Cc1ccc(C)c(OCc2ccc(C(=O)NN)o2)c1 | 27.3
Cn1ncc(N=Cc2ccccc2O)c1C(=O)N1CCOCC1 | -12.2
O=C(NC1CCCCC1)c1ccc(S(=O)(=O)NCc2cccnc2)cc1 | -17.7
C[C@]1(OC(=O)/C=C/c2ccccc2)C[C@@H](O)[C@]2(O)C=CO[C@@H](O[C@@H]3O[C@H](CO)[C@@H](O)[C@H](O)[C@H]3O)[C@@H]21 | 5.08
C1=Nc2ccccc2CN1c1ccccc1 | 7.62
COc1ccc(C(C(=O)Nc2ccc(C(C)C)cc2)N(Cc2ccco2)C(=O)CC2NC(=O)NC2=O)cc1 (stereo not drawn) | -6.35
Cc1ncc([N+](=O)[O-])n1CC(=O)NC1CCCC1 | 1.84
CC(=O)NS(=O)(=O)c1ccc(Nc2ccc([N+](=O)[O-])c3nonc23)cc1 | 34.2
CC1=C([N+](=O)[O-])C(c2ccccc2)C2=C(N1)c1ccccc1C2=O (stereo not drawn) | 24.3
O=C1CC(=O)CC(c2ccco2)C1 | 28.2
COc1ccccc1C(=O)Nc1nnc(-c2ccc(F)cc2)o1 | 26.4
N#CC1=C2N=C(N)c3ccccc3N2C2=C(C(=O)CCC2)C1c1cccc(Cl)c1 (stereo not drawn) | 5.41
O=C1c2ccccc2NC(c2cccc([N+](=O)[O-])c2)N1CCc1ccccc1 (stereo not drawn) | 9.59
CCS(=O)(=O)N1CCN(C(=O)c2ccco2)CC1 | -24.8
COc1cc(S(=O)(=O)N2CCN(C(=O)c3ccco3)CC2)c(OC)cc1C | -10.2
COc1ccccc1NC(=O)Cn1nc(-c2ccncc2)nc1SCC(=O)NC1CCCC1 | -1.02
O=C(CCNS(=O)(=O)c1cccc2nonc12)N1CCN(c2cccc(Cl)c2)CC1 | 7.36
C=CCN(c1ccccc1)S(=O)(=O)c1cccc2cccnc12 | -2.13
CC1CC(C)CN(S(=O)(=O)c2cccc3cccnc23)C1 (stereo not drawn) | -4.37
CCN(CC)C(=O)C(=O)c1cn(CC(=O)N2CCc3ccccc3C2)c2ccccc12 | 21.2
CC(=O)Oc1ccc(C(=O)Nc2ccc3c(c2)C(=O)N(CCC(=O)O)C3=O)cc1 | 13.5

SMILES | inhibition [%]
Brc1ccc2c(c1)CN1CCCC1=N2 | 37.3
c1ccc(CNc2nc(-c3ccccn3)nc3ccccc23)cc1 | 0.55
Cc1n[nH]c(=O)nc1NCCc1ccccc1 | -1
CCOC(=O)COc1cccc2c(=O)n(CC(=O)N3CCCCC3)ccc12 | -13.4
CC(=O)CC1OC(=O)C(Br)=C1NCc1ccccc1 (stereo not drawn) | 3.89
COC(=O)CNc1n[nH]c(=S)[nH]c1=O | 25.4
O=C(C[n+]1cc(Br)cc2ccccc21)c1ccc(F)cc1 | 21.7
COc1ccc(C(=O)C[n+]2cc(Br)cc3ccccc32)cc1[N+](=O)[O-] | 4.84
CCOCCCNC(=O)CN1CCN(Cc2ccccc2C)C1=O | -10.6
COC(=O)c1c(-c2cccc(C)c2)csc1N | 7.62
COC(=O)c1cc2ccsc2n1CC(=O)N(C)c1ccccc1 | 22.5
CC(C)(C)CC(=O)Nc1nnc(SCC(=O)N2CCCCC2)s1 | 19.3
Cc1nc(C)c(-c2ccc(SCc3ccccc3C)nn2)s1 | 1.29
COc1ccc(-c2nnc(SC(C)C(=O)Nc3nccs3)n2Cc2ccccc2)cc1OC (stereo not drawn) | -11.8
CC1=C(C#N)CCC(=O)N1Cc1c(C)cc(C)cc1C | 16.8
COc1ccc(Cl)cc1NC(=O)c1cc(-c2ccccc2)on1 | -9.57
CC(Oc1ccc(Br)cc1)c1nc2c3ccccc3nc(=S)n2[nH]1 (stereo not drawn) | 36.7
COc1ccc(NC(=O)Cn2cnc3c(cnn3C(C)(C)C)c2=O)cc1OC | -7.57
COc1ccc(-n2nnc3c(SCC(=O)N4CCCc5ccccc54)ncnc32)cc1 | -1.62
Cc1ccn2cc(C(=O)Nc3nnc(C)s3)nc2c1 | 8.12
Cc1cc(C(=O)OCC(=O)Nc2cccc(S(=O)(=O)N3CCOCC3)c2)c(C)o1 | -14.2
C#CCOCCOCCOCCNc1nc(N2CCN(C(=O)C(Cc3cc4ccccc4[nH]3)n3cc(C(N)C(C)CC)nn3)CC2)nc(N2CCN(C(=O)C(Cc3cc4ccccc4[nH]3)n3cc(C(N)C(C)CC)nn3)CC2)n1 (stereo not drawn) | 4.82
C#CCOCCOCCOCCNc1nc(N2CCN(C(=O)[C@H](CCCCN)n3cc([C@@H](N)CO)nn3)CC2)nc(N2CCN(C(=O)[C@H](Cc3cc4ccccc4[nH]3)n3cc([C@@H](N)Cc4ccc(O)cc4)nn3)CC2)n1 | 6.35
